Laboratory results: the antibiotic and cytotoxicity screens of Wong et al. (2023)
In all, about 39,000 compounds went through this assay and about 3,300 (8.5%) were called active. What follows is part of a selection rich in actives, with near analogues and random picks from the rest.

System: HepG2
Test: cytotoxicity call (relative viability < 0.9)
Conditions: 10 µM

SMILES	cytotoxicity call
COc1ccc(S(=O)(=O)Nc2ccc3c(c2)C(=O)N([C@H](C)CO)C[C@@H](C)[C@@H](CN(C)S(=O)(=O)c2cn(C)cn2)O3)cc1	inactive
NCc1ccc2c(c1)CCO2	inactive
NCc1cc2ccc(F)cc2[nH]c1=O	inactive
C[C@@H]1CN([C@H](C)CO)C(=O)c2cccc(NC(=O)Nc3cccc4ccccc34)c2O[C@@H]1CN(C)Cc1ccc(C(=O)Nc2ccccc2N)cc1	inactive
O=C(C[C@@H]1C=C[C@H](NC(=O)CN2CCOCC2)[C@H](CO)O1)NC1CCCCC1	inactive
C[C@@H]1CCCCO[C@H](CN(C)C(=O)Cc2ccccc2)[C@@H](C)CN([C@@H](C)CO)C(=O)c2cc(NC(=O)c3ccccc3)ccc2O1	inactive
Cc1ccc(S(=O)(=O)Nc2cccc3c2O[C@H](CN(C)Cc2ccc(-c4ccccc4)cc2)[C@H](C)CN([C@H](C)CO)C3=O)cc1	active
COc1ccc(S(=O)(=O)N(C)C[C@H]2OCCCC[C@H](C)Oc3ccc(NC(=O)NC4CCCCC4)cc3C(=O)N([C@H](C)CO)C[C@@H]2C)cc1	inactive
COc1ccc([C@@H]([C@H](Cc2ccccc2)OC(C)=O)N2C[C@H](CC(=O)N(C)C)[C@@H]3[C@H]([C@@H]2Cc2ccccc2)N(C)O[C@H]3c2ccccc2)cc1	inactive
Cc1ccc(S(=O)(=O)N(C)C[C@H]2Oc3c(NC(=O)Nc4ccc(C(F)(F)F)cc4)cccc3C(=O)N([C@@H](C)CO)C[C@H]2C)cc1	active
C[N+](C)(C)CC(O)CC(=O)[O-] (stereo not given)	active
CSc1c(-c2ccc(Cl)cc2)[nH]c2ccccc12	active
Cc1cc(SCc2ccc(F)cc2)c(C)cc1Cl	inactive
C=CCOC(=O)[C@@H]1[C@H]2C(=O)O[C@H](c3ccccc3)[C@H](c3ccccc3)N2[C@H](c2ccc(OCCOC(=O)[C@H]3C[C@H]4C(=O)N[C@@H](CC(C)C)C(=O)N4[C@H]3c3cccc(OCCO)c3)cc2)[C@@]12C(=O)Nc1ccccc12	inactive
C[C@H](CO)N1C[C@H](C)[C@@H](CN(C)C(=O)Nc2ccc(N3CCCCC3)cc2)OCc2cnnn2CCCC1=O	inactive
Cc1ccc(S(=O)(=O)Nc2ccc3c(c2)C(=O)N([C@@H](C)CO)C[C@H](C)[C@@H](CN(C)S(=O)(=O)c2ccc(Cl)cc2)OCCCC[C@@H](C)O3)cc1	inactive
CC(C)CC#Cc1cnc2c(c1)C(=O)N([C@@H](C)CO)C[C@H](C)[C@@H](CN(C)C(=O)CN1CCOCC1)O2	inactive
COc1ccc([C@@H](NC(=O)C2CCN(Cc3ccc(Oc4ccccc4)cc3)CC2)c2ccccn2)cc1	inactive
Cc1ccc(S(=O)(=O)N(C)C[C@@H]2Oc3c(NC(=O)C4CC4)cccc3C(=O)N([C@H](C)CO)C[C@@H]2C)cc1	inactive
C[C@@H]1CN([C@H](C)CO)C(=O)Cc2cc(NC(=O)NC3CCCCC3)ccc2O[C@@H]1CN(C)C(=O)Nc1ccc(C(F)(F)F)cc1	inactive
C[C@@H]1CN([C@@H](C)CO)C(=O)c2cc(NC(=O)Cc3ccccc3)ccc2O[C@@H]1CN(C)Cc1ccc(C(F)(F)F)cc1	inactive
Cc1ccc(S(=O)(=O)N(C)C[C@@H]2Oc3cc(C#Cc4ccncc4)ccc3S(=O)(=O)N([C@@H](C)CO)C[C@H]2C)cc1	active

SMILES	cytotoxicity call
C[C@H](CO)N1C[C@H](C)[C@H](CN(C)C)Oc2cc(C#C[C@@H](C)O)ccc2S1(=O)=O	inactive
Cc1cc(C(=O)Nc2cccc3c2O[C@@H](CN(C)C(=O)Nc2ccccc2)[C@H](C)CN([C@@H](C)CO)C3=O)n(C)n1	inactive
C[C@@H]1CCCCO[C@H](CN(C)Cc2ccccc2)[C@@H](C)CN([C@H](C)CO)C(=O)c2cc(NS(=O)(=O)c3ccc(Cl)cc3)ccc2O1	inactive
CC(C)CN1C[C@@H]2CCNCC[C@H]2S1(=O)=O	inactive
CN1CCN(C(=O)C[C@H]2CC[C@@H]3[C@H](COC[C@H](O)CN3C(=O)C3CCOCC3)O2)CC1	inactive
COc1ccc2c3c(n(c2c1)C)[C@@H](CO)N(C[C@]13CCN(CC1)C(=O)Nc1cccc(c1)F)C(=O)CN1CCOCC1	inactive
C[C@@H]1CN([C@H](C)CO)C(=O)c2cc(NC(=O)Nc3ccc4c(c3)OCO4)ccc2O[C@@H]1CN(C)Cc1ccc(C(F)(F)F)cc1	active
Cn1cnc(S(=O)(=O)N2C[C@@H](O)COC[C@H]3O[C@H](CC(=O)NCc4ccc(F)cc4)CC[C@@H]32)c1	inactive
CC(=O)N1[C@H](CO)[C@@H](c2ccccc2)[C@H]1CNC(=O)CN1CCOCC1	inactive
OC[C@@H]1CC[C@@H]2O[C@H](CCc3ccc(C#CCc4ccccc4)cc3)[C@@H](n3cc(-c4ccccc4)nn3)C[C@@H]2O1	inactive
COc1ccc(CN(C)C[C@H]2OCCCC[C@H](C)Oc3ccc(NC(=O)Nc4cccc5ccccc45)cc3C(=O)N([C@H](C)CO)C[C@@H]2C)cc1	inactive
C[C@H](CO)N1C[C@H](C)[C@H](CN(C)C(=O)Nc2cccc3ccccc23)Oc2ccc(NC(=O)NC3CCCCC3)cc2CC1=O	inactive
CC(=O)c1ccc2c(c1)N(CCCN(C)C)c1ccccc1S2.O=C(O)C=CC(=O)O	inactive
COc1ccc(-c2cc(=O)c3c(O)cc(O[C@@H]4O[C@H](CO)[C@@H](O)[C@H](O)[C@H]4O[C@@H]4O[C@H](COC(C)=O)[C@@H](O)[C@@H](O)[C@H]4O)c(O)c3o2)cc1	inactive
N#CCCn1c(CC(N)=O)nc2ccccc21	inactive
COc1ccc(cc1)CN1C[C@]2(CCN(CC2)C(=O)Nc2cccc(c2)F)c2c([nH]c3cc(ccc23)OC)[C@@H]1CO	inactive
C[C@@H]1CN([C@@H](C)CO)C(=O)c2cc(NS(=O)(=O)c3ccc(F)cc3)ccc2O[C@@H](C)CCCCO[C@H]1CN(C)C(=O)Nc1cccc2ccccc12	inactive
CN(C)Cc1cn(CC[C@@H]2CC[C@H](NS(=O)(=O)c3ccccc3)[C@H](CO)O2)nn1	inactive
C[C@@H]1CN([C@@H](C)CO)C(=O)c2cc(NC(=O)Nc3ccc(F)cc3)ccc2O[C@@H](C)CCCCO[C@@H]1CN(C)Cc1ccc(C(F)(F)F)cc1	inactive
CN(C)CCCNC(=O)C[C@H]1CC[C@@H]2[C@H](COc3ccc(NC(=O)c4ccc5c(c4)OCO5)cc3C(=O)N2C)O1	inactive
Cc1ccc(S(=O)(=O)N(C)C[C@H]2OCCCC[C@@H](C)Oc3ccc(NC(=O)Nc4ccc(F)cc4)cc3C(=O)N([C@@H](C)CO)C[C@H]2C)cc1	active
C[C@@H]1CN([C@H](C)CO)S(=O)(=O)c2ccc(C#Cc3ccncc3)cc2O[C@@H]1CN(C)C(=O)C1CCOCC1	active

SMILES	cytotoxicity call
C[C@@H]1CN([C@H](C)CO)C(=O)Cc2cc(NC(=O)Nc3ccc(F)cc3)ccc2O[C@@H]1CN(C)CC1CCCCC1	active
COCC(=O)Nc1ccc2c(c1)[C@@H]1C[C@H](CC(=O)N3CCOCC3)O[C@H](CO)[C@@H]1O2	inactive
C[C@@H]1CN([C@H](C)CO)C(=O)Cc2cc(NC(=O)Nc3ccccc3)ccc2O[C@H]1CN(C)Cc1ccc(Oc2ccccc2)cc1	active
C[C@@H]1CN([C@H](C)CO)S(=O)(=O)c2ccc(C#Cc3ccccc3F)cc2O[C@@H]1CN(C)C(=O)Cc1cccnc1	inactive
C[C@H](CO)N1C[C@H](C)[C@@H](CN(C)Cc2ccc(C(F)(F)F)cc2)Oc2c(NC(=O)c3ccc(-c4nccs4)cc3)cccc2C1=O	inactive
O=C(C[C@@H]1CC[C@@H]2[C@H](COC[C@H](O)CN2CC2CCOCC2)O1)N1CCOCC1	inactive
C[C@H](CO)N1C[C@H](C)[C@H](CN(C)CC2CCCCC2)Oc2ccc(NC(=O)Nc3ccc(C(F)(F)F)cc3)cc2CC1=O	active
C[C@@H]1CN([C@H](C)CO)C(=O)c2cccc(NC(=O)NC3CCCCC3)c2O[C@@H]1CN(C)Cc1ccc(Oc2ccccc2)cc1	inactive
O=C(C[C@H]1C[C@H]2c3cc(NS(=O)(=O)c4ccc(F)cc4)ccc3O[C@H]2[C@@H](CO)O1)NCc1ccccn1	inactive
C[C@H]1CN([C@@H](C)CO)S(=O)(=O)c2ccc(C#CCN(C)C)cc2O[C@@H]1CN(C)Cc1ccc2c(c1)OCO2	inactive
Cc1noc(C)c1S(=O)(=O)Nc1ccc2c(c1)C(=O)N([C@H](C)CO)C[C@H](C)[C@H](CN(C)C)OCCCC[C@H](C)O2	inactive
C=CCC[C@H](Cc1ccc(F)cc1)C(=O)OC[C@H](Cc1c[nH]c2ccccc12)NC(=O)[C@H](CC=C)CC(=O)N(CCO)Cc1ccccc1	inactive
C[C@@H]1CCCCO[C@H](CN(C)C(=O)NC2CCCCC2)[C@H](C)CN([C@H](C)CO)C(=O)c2cc(NC(=O)CCC(F)(F)F)ccc2O1	inactive
C[C@@H]1CCCCO[C@@H](CN(C)CC2CC2)[C@H](C)CN([C@H](C)CO)C(=O)c2cc(NS(C)(=O)=O)ccc2O1	inactive
C[C@H](CO)N1C[C@H](C)[C@H](CN(C)C(=O)Nc2ccnc(N3CCOCC3)c2)OCc2cnnn2CCCC1=O	inactive
COc1ccsc1C(N)=O	inactive
COCC#Cc1ccc2c(c1)O[C@@H](CN(C)C(=O)c1ccccc1F)[C@H](C)CN([C@@H](C)CO)S2(=O)=O	inactive
C[C@H]1CN([C@@H](C)CO)C(=O)c2cccc(NS(=O)(=O)c3ccc(F)cc3)c2O[C@H]1CN(C)S(C)(=O)=O	inactive
O=C(C[C@H]1C=C[C@H](NC(=O)c2cnccn2)[C@H](CO)O1)NCc1ccccc1F	inactive
C[C@H](CO)N1C[C@H](C)[C@H](CN(C)C(=O)N[C@H](C)c2ccccc2)OCc2ccccc2-c2c(n(C)c3ccccc23)C1=O	inactive
